Drawing on PubChem BioAssay (EPA / NIEHS), this text covers outcome and AC50 for eight molecules.

Assay [1] is described as follows: ATG_PBREM_CIS: Attagene CIS-FACTORIAL HepG2 Assay for human Phenobarbital-responsive Enhancer Module (PBREM) (AID 2282955). To be noted: HepG2 PBREM cis-reporter, Attagene multiplexed transcription; actives raise or lower the signal. Summed up:
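HepG2 cells transiently transfected with multiple cis-regulated reporter transcription units; endogenous factor activity at the PBREM element measured as reporter mRNA 24 h after dosing, via RT-PCR and capillary electrophoresis of fluorescent fragments; bidirectional fitting versus DMSO.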

In assay [2] the target is Paired box protein Pax-6 (Homo sapiens) (UniProt P26367). Kind of assay: ATG_Pax6_CIS: Attagene CIS-FACTORIAL HepG2 Assay for human Paired Box 6 (PAX6) (AID 2282956). Conditions: HepG2 CIS-FACTORIAL PAX6 reporter transcription, RNA readout; actives raise or lower the signal. Summed up: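 Read-out is reporter transcript level, measured by RT-PCR with fluorescent primer extension and capillary electrophoresis after 24 h dosing of transfected HepG2 cells. Activity in either direction fitted relative to DMSO control.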
Chain of Paired box protein Pax-6 (Homo sapiens) (P26367 whole entry, looked up): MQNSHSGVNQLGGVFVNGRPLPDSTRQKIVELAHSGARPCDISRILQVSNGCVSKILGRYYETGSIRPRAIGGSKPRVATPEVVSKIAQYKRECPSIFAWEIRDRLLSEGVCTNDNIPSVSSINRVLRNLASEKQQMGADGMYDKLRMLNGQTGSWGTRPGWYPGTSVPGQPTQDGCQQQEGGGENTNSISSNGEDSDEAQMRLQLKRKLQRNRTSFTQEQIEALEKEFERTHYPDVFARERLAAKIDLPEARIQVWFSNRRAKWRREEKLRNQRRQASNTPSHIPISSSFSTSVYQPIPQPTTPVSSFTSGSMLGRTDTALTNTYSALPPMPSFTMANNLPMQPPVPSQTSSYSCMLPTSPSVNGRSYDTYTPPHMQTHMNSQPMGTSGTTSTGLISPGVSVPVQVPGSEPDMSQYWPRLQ

Assay [3] can be described thus: ATG_PXRE_CIS: Attagene CIS-FACTORIAL HepG2 Assay for human Pregnane X Receptor Element (PXRE) (AID 2282957). To be noted: HepG2 Attagene CIS-FACTORIAL PXRE reporter, mRNA; actives raise or lower the signal. Summed up:
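Endogenous transcription factor activity in HepG2 was gauged through induction of reporter mRNA driven by a cis-regulating promoter element, sampled 24 h post-treatment. Activity was fitted in both directions against DMSO negative control.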

Assay [4] can be described thus: ATG_RORE_CIS: Attagene CIS-FACTORIAL HepG2 Assay for human RAR-related Orphan Receptor Element (RORE) (AID 2282959). To be noted: HepG2 Attagene cis-factorial RORE reporter, mRNA; actives raise or lower the signal. The essentials: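 HepG2 cells transiently transfected with multiple cis-element reporter transcription units, exposed to chemical for 24 h. Reporter mRNA quantified by RT-PCR, 6-FAM primer-extension labeling, HpaI digestion and capillary electrophoresis; bidirectional fit versus DMSO baseline.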

A short description of assay [5]: ATG_Sox_CIS: Attagene CIS-FACTORIAL HepG2 Assay for human SRY-box transcription factor (SOX) (AID 2282960). To be noted: HepG2 Attagene cis-factorial SOX reporter, mRNA; actives raise or lower the signal. The essentials:
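HepG2 cells transiently transfected with cis-element-driven multiple reporter transcription units, dosed 24 h; reporter mRNA measured by RT-PCR, FAM labelling, HpaI digestion and capillary electrophoresis. Bidirectional fit versus DMSO baseline.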

The target of assay [6] is Transcription factor Sp1 (Homo sapiens) (UniProt P08047). The assay is described as follows: ATG_Sp1_CIS: Attagene CIS-FACTORIAL HepG2 Assay for human Specificity Protein 1 (Sp1) (AID 2282961). To be noted: HepG2 Sp1 cis-reporter transcription, actives raise or lower the signal. The essentials:
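HepG2 cells transiently transfected with multiple reporter transcription units driven by cis-regulatory elements; Sp1-responsive reporter mRNA measured 24 h after dosing by RT-PCR and capillary electrophoresis fluorescence, fitted bidirectionally against DMSO baseline.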

Assay [7] can be described thus: ATG_SREBP_CIS: Attagene CIS-FACTORIAL HepG2 Assay for human Sterol Regulatory Element Binding (SREBP) (AID 2282962). To be noted: HepG2 Attagene cis-factorial SREBP reporter, mRNA; actives raise or lower the signal. Summed up:
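Endogenous SREBP activity read as cis-element-driven reporter transcript in transiently transfected HepG2, 24 h post-dosing; quantified via RT-PCR plus capillary electrophoresis of fluorescent fragments. Gain or loss of signal fitted relative to DMSO baseline.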

The target in assay [8] is Signal transducer and activator of transcription 3 (Homo sapiens) (UniProt P40763). The assay is described as follows: ATG_STAT3_CIS: Attagene CIS-FACTORIAL HepG2 Assay for human Signal Transducer and Activator of Transcription 3 (STAT3) (AID 2282963). Conditions: HepG2, Attagene cis-factorial STAT3 reporter transcription; actives raise or lower the signal. The essentials:
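Readout is reporter transcript quantified by RT-PCR and capillary electrophoresis, with 6-FAM primer extension and HpaI digestion. Total RNA is taken 24 h after dosing transiently transfected HepG2 carrying cis-regulated reporter units. Bidirectional fit against DMSO.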

Assay [9] is described as follows: ATG_TA_CIS: Attagene CIS-FACTORIAL HepG2 Assay for human TA Basal Promoter (AID 2282964). To be noted: HepG2 Attagene CIS-factorial TA basal promoter reporter; actives raise or lower the signal. Summed up: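 Read-out: fluorescent reporter-transcript fragments resolved by capillary electrophoresis after RT-PCR and HpaI digestion. Source: HepG2 cells carrying transiently transfected multi-reporter cis constructs, treated 24 h. Endpoint fitted bidirectionally relative to DMSO.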

A short description of assay [10]: ATG_TCF_b_cat_CIS: Attagene CIS-FACTORIAL HepG2 Assay for human T-Cell-Factor with beta-catenin (TCF/b-cat) (AID 2282965). To be noted: HepG2 TCF/beta-catenin cis-reporter transcription, actives raise or lower the signal. Summed up: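 Measured: reporter mRNA in HepG2 transiently transfected with cis-promoter reporter units, 24 h after chemical addition. Fitting was bidirectional, DMSO as negative control.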

A short description of assay [11]: ATG_TAL_CIS: Attagene CIS-FACTORIAL HepG2 Assay for human TAL Basal Promoter (AID 2282966).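 Note: background control endpoint measuring basal TAL promoter reporter mRNA not a specific factor.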 To be noted: HepG2 Attagene cis-factorial TAL promoter reporter; actives raise or lower the signal. The essentials:
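Endogenous transcription-factor activity is sensed in HepG2 cells through transfected cis-promoter reporter constructs. After 24 h dosing, reporter transcripts are quantified by RT-PCR and capillary electrophoresis. Gain or loss of signal is fitted relative to DMSO.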

Assay [12] in a line: ATG_TGFb_CIS: Attagene CIS-FACTORIAL HepG2 Assay for human Transforming Growth Factor (TGF) (AID 2282967). To be noted: HepG2 Attagene CIS TGFb reporter, mRNA transcription; actives raise or lower the signal. The essentials: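 Transient MRTU transfection of HepG2 (FuGene 6). Dose 24 h. TriZol RNA, oligo(dT) RT, PCR, 6-FAM primer extension, HpaI cut, CE. Bidirectional fit, DMSO = baseline.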

The nature of assay [13]: ATG_VDRE_CIS: Attagene CIS-FACTORIAL HepG2 Assay for human Vitamin D Receptor Element (VDRE) (AID 2282968). Conditions: HepG2 VDRE cis-reporter transcription, actives raise or lower the signal. Summed up: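 Readout is VDRE-driven reporter mRNA reflecting endogenous factor activity in human HepG2 cells, sampled 24 h post-dose. Quantification used labelled RT-PCR products separated by capillary electrophoresis; bidirectional analysis relative to DMSO.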

In assay [14] the target is X-box-binding protein 1 (Homo sapiens) (UniProt P17861). The assay is described as follows: ATG_Xbp1_CIS: Attagene CIS-FACTORIAL HepG2 Assay for human X-box Binding Protein 1 (XBP1) (AID 2282972). To be noted: HepG2 XBP1 cis-element reporter, Attagene multiplex; actives raise or lower the signal. The essentials:
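Reporter transcripts were quantified by RT-PCR with fluorescent primer extension and capillary electrophoresis after 24 h chemical exposure. Cells: transiently transfected HepG2 carrying cis-regulated reporter constructs; data fitted bidirectionally relative to DMSO.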

Assay [15] in a line: ATG_GAL4_TRANS: Attagene TRANS-FACTORIAL HepG2 Assay for GAL4 (Internal Marker) (AID 2282976; active = hit-call score of the fitted dose curve at least 0.9, where 1 is the maximum). To be noted: HepG2 Attagene TRANS GAL4 internal marker reporter. The essentials:
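Fluorescence from capillary electrophoresis of labelled RT-PCR products quantifies reporter mRNA induction after 24 h dosing of HepG2 cells carrying transfected GAL4-UAS reporter transcription units. Vehicle DMSO serves as baseline.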

For assay [16], the target named is Estrogen receptor (Homo sapiens) (UniProt P03372). The assay is described as follows: ATG_ERa_TRANS: Attagene TRANS-FACTORIAL HepG2 Assay for human Estrogen Receptor alpha (ERa) (AID 2282970; active = hit-call score of the fitted dose curve at least 0.9, where 1 is the maximum). To be noted: HepG2 Attagene TRANS ERa GAL4 reporter, mRNA. The essentials: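 Transfected HepG2 cells carrying GAL4-UAS-driven reporter units were dosed for 24 hours. Total RNA was reverse-transcribed, reporter sequences PCR-amplified, FAM-labelled, HpaI-digested and resolved by capillary electrophoresis. Increases over DMSO control defined activity.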
Chain of Estrogen receptor (Homo sapiens) (P03372 whole entry, looked up, the tested form may be a part): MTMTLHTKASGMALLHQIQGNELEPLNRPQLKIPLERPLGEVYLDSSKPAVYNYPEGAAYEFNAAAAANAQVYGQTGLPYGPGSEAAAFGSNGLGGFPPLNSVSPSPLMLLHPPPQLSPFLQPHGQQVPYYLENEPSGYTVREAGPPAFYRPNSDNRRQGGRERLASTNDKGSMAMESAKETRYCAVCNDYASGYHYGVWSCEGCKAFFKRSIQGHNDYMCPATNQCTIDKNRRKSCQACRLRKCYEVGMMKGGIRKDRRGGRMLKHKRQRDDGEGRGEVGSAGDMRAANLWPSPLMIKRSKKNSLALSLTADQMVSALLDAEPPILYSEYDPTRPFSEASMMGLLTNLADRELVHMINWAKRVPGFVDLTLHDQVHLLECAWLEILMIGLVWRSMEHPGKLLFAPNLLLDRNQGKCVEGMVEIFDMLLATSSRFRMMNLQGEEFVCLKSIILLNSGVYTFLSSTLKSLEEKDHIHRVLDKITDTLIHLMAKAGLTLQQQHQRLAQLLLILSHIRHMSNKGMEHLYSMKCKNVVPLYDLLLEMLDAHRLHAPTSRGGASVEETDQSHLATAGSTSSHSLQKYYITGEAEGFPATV

The target in assay [17] is Nuclear receptor subfamily 1 group I member 3 (Homo sapiens) (UniProt Q14994). The assay is described as follows: ATG_CAR_TRANS: Attagene TRANS-FACTORIAL HepG2 Assay for human Constitutive Androstane Receptor (CAR) (AID 2282969; active = hit-call score of the fitted dose curve at least 0.9, where 1 is the maximum;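 note: activators raise reporter mRNA above DMSO so AC50 marks induction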). To be noted: HepG2 Attagene TRANS-FACTORIAL CAR reporter. Summed up: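 Signal is reporter mRNA induction relative to DMSO, measured 24 h after dosing by RT-PCR with fluorescent primer extension and capillary electrophoresis. Human HepG2 liver cells carried transiently transfected chimeric NR-Gal4/GAL4-UAS reporter constructs.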
Chain of Nuclear receptor subfamily 1 group I member 3 (Homo sapiens) (Q14994 whole entry, looked up, the tested form may be a part): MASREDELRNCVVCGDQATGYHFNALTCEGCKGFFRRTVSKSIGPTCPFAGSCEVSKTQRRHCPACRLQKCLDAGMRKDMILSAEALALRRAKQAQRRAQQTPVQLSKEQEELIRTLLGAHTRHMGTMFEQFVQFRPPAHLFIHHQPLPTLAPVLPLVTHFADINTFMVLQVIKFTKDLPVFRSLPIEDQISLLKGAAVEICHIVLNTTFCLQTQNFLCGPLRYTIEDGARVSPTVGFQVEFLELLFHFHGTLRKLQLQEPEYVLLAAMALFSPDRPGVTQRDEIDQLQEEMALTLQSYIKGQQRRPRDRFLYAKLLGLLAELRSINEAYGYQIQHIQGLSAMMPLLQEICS

Assay [18] in a line: ATG_M_19_TRANS: Attagene TRANS-FACTORIAL HepG2 Assay for M19 Transcription Factor (Internal Marker) (AID 2282974; active = hit-call score of the fitted dose curve at least 0.9, where 1 is the maximum). Conditions: HepG2 Attagene TRANS-FACTORIAL M19 internal marker reporter. Summed up:
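HepG2 cells transiently transfected with multiple GAL4-UAS reporter transcription units were exposed to chemicals for 24 h. Reporter mRNA was read by RT-PCR, 6-FAM primer extension, HpaI digestion and capillary electrophoresis; gain of signal fitted relative to DMSO.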

Assay [19] deals with Steroid hormone receptor ERR1 (Homo sapiens) (UniProt P11474). Kind of assay: ATG_ERRa_TRANS: Attagene TRANS-FACTORIAL HepG2 Assay for human Estrogen-Related Receptor alpha (ERRa) (AID 2282971; active = hit-call score of the fitted dose curve at least 0.9, where 1 is the maximum). Conditions: HepG2 Attagene TRANS reporter, ERRa transactivation. The essentials:
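HepG2 cells were transiently transfected with multiple GAL4-UAS reporter units, then dosed with compound for 24 h. Total RNA was reverse-transcribed, reporter cDNA PCR-amplified and fluorescently labelled, and fragments resolved by capillary electrophoresis; induction was compared with DMSO.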

Inconclusive results are not listed. Calls of active or inactive are those of the source. Rule for the calls, unless noted: active = hit-call score of the fitted dose curve at least 0.9, where 1 is the maximum; inactive = score below 0.9.

Chain of X-box-binding protein 1 (Homo sapiens) (P17861 whole entry, looked up): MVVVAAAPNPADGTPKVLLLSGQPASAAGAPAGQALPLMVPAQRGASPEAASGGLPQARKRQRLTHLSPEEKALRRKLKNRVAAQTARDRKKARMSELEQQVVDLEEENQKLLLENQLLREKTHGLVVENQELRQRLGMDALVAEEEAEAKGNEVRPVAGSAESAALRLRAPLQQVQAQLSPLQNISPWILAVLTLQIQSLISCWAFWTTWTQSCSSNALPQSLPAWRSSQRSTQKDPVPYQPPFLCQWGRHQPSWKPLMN
Chain of Signal transducer and activator of transcription 3 (Homo sapiens) (P40763 whole entry, looked up): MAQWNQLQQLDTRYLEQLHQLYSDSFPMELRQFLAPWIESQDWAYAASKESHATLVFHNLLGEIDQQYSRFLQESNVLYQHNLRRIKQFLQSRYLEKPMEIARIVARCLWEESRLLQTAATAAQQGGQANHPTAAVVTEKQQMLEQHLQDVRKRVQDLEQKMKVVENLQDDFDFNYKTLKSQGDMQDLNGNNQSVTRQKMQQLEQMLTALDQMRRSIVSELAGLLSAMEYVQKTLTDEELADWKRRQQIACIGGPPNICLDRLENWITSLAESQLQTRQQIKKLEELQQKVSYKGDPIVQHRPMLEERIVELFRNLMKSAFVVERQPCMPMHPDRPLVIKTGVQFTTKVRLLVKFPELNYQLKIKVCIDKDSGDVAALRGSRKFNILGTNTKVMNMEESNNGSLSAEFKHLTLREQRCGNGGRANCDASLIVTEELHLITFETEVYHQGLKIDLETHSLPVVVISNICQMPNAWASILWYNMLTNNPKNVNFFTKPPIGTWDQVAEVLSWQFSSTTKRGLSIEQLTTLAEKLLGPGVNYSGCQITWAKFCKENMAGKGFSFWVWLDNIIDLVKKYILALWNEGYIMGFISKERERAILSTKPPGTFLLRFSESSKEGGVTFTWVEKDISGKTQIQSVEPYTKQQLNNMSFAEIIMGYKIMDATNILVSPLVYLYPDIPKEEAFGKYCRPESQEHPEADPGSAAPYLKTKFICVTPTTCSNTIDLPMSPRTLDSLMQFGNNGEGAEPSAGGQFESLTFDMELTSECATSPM
Chain of Transcription factor Sp1 (Homo sapiens) (P08047 whole entry, looked up): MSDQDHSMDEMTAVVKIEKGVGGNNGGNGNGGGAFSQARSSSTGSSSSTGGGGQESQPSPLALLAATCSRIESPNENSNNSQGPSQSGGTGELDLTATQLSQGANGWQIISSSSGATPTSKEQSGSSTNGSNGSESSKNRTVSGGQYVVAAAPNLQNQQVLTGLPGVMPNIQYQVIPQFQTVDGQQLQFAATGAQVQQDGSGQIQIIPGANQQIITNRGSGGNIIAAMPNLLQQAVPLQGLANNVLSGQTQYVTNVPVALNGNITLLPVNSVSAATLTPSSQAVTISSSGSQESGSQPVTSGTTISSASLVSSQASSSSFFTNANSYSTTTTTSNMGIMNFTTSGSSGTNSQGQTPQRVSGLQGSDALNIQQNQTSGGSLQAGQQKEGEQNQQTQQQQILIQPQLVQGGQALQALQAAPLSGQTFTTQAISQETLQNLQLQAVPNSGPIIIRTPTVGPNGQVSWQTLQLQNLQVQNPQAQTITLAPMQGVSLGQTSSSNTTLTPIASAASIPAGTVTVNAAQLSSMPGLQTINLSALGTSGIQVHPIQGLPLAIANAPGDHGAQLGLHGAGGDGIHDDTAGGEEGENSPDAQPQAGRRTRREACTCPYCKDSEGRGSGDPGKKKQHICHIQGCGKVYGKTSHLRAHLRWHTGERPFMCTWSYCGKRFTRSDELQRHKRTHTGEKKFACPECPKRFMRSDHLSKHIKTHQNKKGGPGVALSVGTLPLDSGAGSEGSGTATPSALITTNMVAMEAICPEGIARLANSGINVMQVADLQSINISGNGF
Chain of Steroid hormone receptor ERR1 (Homo sapiens) (P11474 whole entry, looked up, the tested form may be a part): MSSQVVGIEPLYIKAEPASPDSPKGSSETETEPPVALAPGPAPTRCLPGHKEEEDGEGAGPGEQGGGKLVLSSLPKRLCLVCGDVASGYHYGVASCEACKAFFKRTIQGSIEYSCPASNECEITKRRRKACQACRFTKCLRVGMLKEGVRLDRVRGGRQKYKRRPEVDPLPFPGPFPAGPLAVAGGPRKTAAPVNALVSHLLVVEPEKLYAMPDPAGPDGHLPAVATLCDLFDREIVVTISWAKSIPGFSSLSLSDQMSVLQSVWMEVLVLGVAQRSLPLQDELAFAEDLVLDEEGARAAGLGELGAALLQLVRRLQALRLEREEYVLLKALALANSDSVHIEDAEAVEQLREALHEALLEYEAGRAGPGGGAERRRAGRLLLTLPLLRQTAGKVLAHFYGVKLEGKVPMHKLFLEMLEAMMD

`CC(CC(C)C)=NO`: the result in assay [1], in assay [2], in [3], in [4], in assay [5] and in assay [6] was inactive. Moreover, the molecule was called inactive in assay [7], in assay [8], in assay [9], in [10], in [11] and in [12]. Also, the call in [13], in assay [14] and in assay [15] was inactive.

For the molecule `CCCC(C)C(=O)OCC` (stereo not given), the outcome in assay [1], in [2], in [3], in assay [4], in [5] and in assay [6] was inactive. Also, the outcome in [7], in assay [8], in assay [9], in assay [10], in assay [11] and in assay [12] was inactive. Also, the molecule was classed as inactive in assay [13], in assay [16] and in assay [15].

As for `CCOC(=O)CC(=O)c1ccccc1`, the outcome in [1], in [2], in [4], in [5], in [6] and in [7] was inactive. Moreover, the call in assay [8], in assay [9], in [10], in assay [11], in assay [12] and in assay [13] was inactive. The molecule was classed as inactive in assay [17], in assay [14], in assay [18] and in [15]. For the same molecule, the AC50 in assay [3] is 10.4 µM (active).

For the molecule `O=C(O)C1CCC(C(=O)O)CC1` (stereo not given), the result in assay [1], in assay [2], in assay [3], in assay [4], in [5] and in assay [6] was inactive. Besides, the molecule was classed as inactive in assay [7], in assay [8], in assay [9], in assay [10], in assay [11] and in assay [13]. The molecule was called inactive in [16] and in [14].

Turning to `O=C(Oc1ccccc1)c1ccccc1O`, the outcome in assay [1], in assay [2], in assay [3], in [4], in assay [5] and in assay [6] was inactive. The call in assay [7], in assay [8], in [9], in [10], in [11] and in assay [17] was inactive. For the same molecule, the molecule was classed as inactive in assay [16], in assay [14] and in [15].

With `c1ccc(Nc2cccc3ccccc23)cc1`, the result in assay [1], in [4], in [8], in assay [9], in assay [11] and in assay [12] was inactive. The molecule was classed as inactive in [17]. Moreover, the AC50 is 33.4 µM (active) in assay [2]; 8.67 µM (active) in assay [3]; 48.1 µM (active) in assay [5]; 47.1 µM (active) in assay [6]; 60.4 µM (active) in assay [7]; 50.8 µM (active) in [10]. Further, the figures for the AC50 in assay [13] and in assay [16] were 10.3 µM (active) and 2.75 µM (active), respectively.

Take `CCCCOC(=O)C(C)CC` (stereo not given): the result in assay [1], in assay [2], in assay [4], in assay [5], in assay [6] and in assay [7] was inactive. The molecule was classed as inactive in assay [9], in assay [10], in assay [11], in [13] and in [14]. In addition, in assay [3], the AC50 is 27.1 µM (active).

Turning to `COC(OC)(C(=O)c1ccccc1)c1ccccc1`, the half-maximal activity concentration (AC50) in assay [1] was 3.88 µM (active); in assay [2], 66 µM (active); in assay [3] it was 2.19 µM (active); in [13], 5.89 µM (active); in [16], 0.817 µM (active). Moreover, the molecule was called inactive in assay [5], in assay [6], in assay [7], in assay [8], in assay [9] and in assay [10]. The result in assay [11], in [17], in assay [19], in assay [14], in [18] and in [15] was inactive.

Usually AC50 stands for the concentration at which the activity in the assay is half-maximal.
